Data from the supplement of paper PMC8728848.
Only a selection was taken, and the strongest signals are over-represented in it overall.

What was measured:
Assay in all cases: glycan array binding signal (z-score within array); higher = stronger binding
Conditions in all cases: glycan notation: IUPAC condensed, linker removed
[1] = target: Fuc(a1-2)Gal(b1-3)GlcNAc(b1-2)Man(a1-3)[Fuc(a1-2)Gal(b1-3)GlcNAc(b1-2)Man(a1-6)]Man(b1-4)GlcNAc(b1-4)GlcNAc
How it was run: (§1)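 Glycan array data were curated from 3228 arrays in the Consortium for Functional Glycomics database and kept only where the protein sequence was available. Glycan names were converted to IUPAC-condensed notation, and columns mapping to the same glycan were averaged. The binding signal is a within-array Z-score, averaged across arrays of the same protein sequence at different concentrations or buffers and across linkers. Negative Z-scores can be read as non-binding.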

[2] = target: Fuc(a1-2)Gal(b1-4)Glc
How it was run: as §1

[3] = target: Fuc(a1-2)Gal(b1-4)GlcNAc
How it was run: as §1

[4] = target: Fuc(a1-2)Gal(b1-4)GlcNAc6S
How it was run: as §1

[5] = target: Fuc(a1-2)[Gal(a1-3)]Gal
How it was run: as §1

[6] = target: Fuc(a1-2)[Gal(a1-3)]Gal(b1-4)Glc
How it was run: as §1

[7] = target: Fuc(a1-2)[Gal(a1-3)]Gal(b1-4)GlcNAc(b1-2)Man(a1-3)[Fuc(a1-2)[Gal(a1-3)]Gal(b1-4)GlcNAc(b1-2)Man(a1-6)]Man(b1-4)GlcNAc(b1-4)GlcNAc
How it was run: as §1

[8] = target: Fuc(a1-2)[GalNAc(b1-3)]Gal
How it was run: as §1

[9] = target: Fuc(a1-3)GlcNAc
How it was run: as §1

[10] = target: Fuc(a1-3)[Gal(b1-4)]GlcNAc
How it was run: as §1

[11] = target: Fuc(a1-3)[GalNAc(b1-4)]GlcNAc
How it was run: as §1

[12] = target: Fuc(b1-3)GlcNAc
How it was run: as §1

[13] = target: Gal(a1-2)Gal
How it was run: as §1

[14] = target: Gal(b1-3)[Fuc(a1-4)]GlcNAc(b1-2)Man(a1-3)[Gal(b1-3)[Fuc(a1-4)]GlcNAc(b1-2)Man(a1-6)]Man(b1-4)GlcNAc(b1-4)[Fuc(a1-6)]GlcNAc
How it was run: as §1

[15] = target: Gal(b1-4)GlcNAc(b1-3)Gal(b1-4)[Fuc(a1-3)]GlcNAc(b1-3)Gal(b1-4)[Fuc(a1-3)]GlcNAc
How it was run: as §1

[16] = target: Gal(b1-4)GlcNAc(b1-6)Gal(b1-4)GlcNAc(b1-6)GalNAc
How it was run: as §1

[17] = target: Gal(b1-4)GlcNAc(b1-6)GalNAc
How it was run: as §1

[18] = target: Gal(b1-4)GlcNAc(b1-6)[Gal(b1-3)]GalNAc
How it was run: as §1

[19] = target: Gal3S(b1-3)GalNAc
How it was run: as §1

[20] = target: Gal3S6S(b1-4)GlcNAc6S
How it was run: as §1

[21] = target: GalNAc(b1-4)GlcNAc
How it was run: as §1

[22] = target: Glc(a1-4)Glc
How it was run: as §1

[23] = target: Glc(b1-4)Glc
How it was run: as §1

[24] = target: GlcA(b1-3)Gal
How it was run: as §1

[25] = target: GlcNAc(a1-4)Gal(b1-4)GlcNAc(b1-3)Gal(b1-4)GlcNAc
How it was run: as §1

[26] = target: GlcNAc(b1-3)GalNAc
How it was run: as §1

[27] = target: GlcNAc(b1-6)GalNAc
How it was run: as §1

[28] = target: Neu5Ac(a2-3)Gal6S(b1-4)GlcNAc
How it was run: as §1

[29] = target: Neu5Ac(a2-6)Gal(b1-4)GlcNAc
How it was run: as §1

[30] = target: Neu5Ac(a2-8)Neu5Ac(a2-8)Neu5Ac(a2-3)Gal(b1-4)Glc
How it was run: as §1

[31] = target: Neu5Ac9Ac(a2-3)Gal(b1-4)GlcNAc
How it was run: as §1

[32] = target: Fuc(a1-2)Gal(b1-4)Glc6S
How it was run: as §1

[33] = target: Fuc(a1-2)Gal(b1-4)GlcNAc(b1-3)Gal(b1-4)GlcNAc
How it was run: as §1

[34] = target: Fuc(a1-2)Gal(b1-4)GlcNAc(b1-3)GalNAc
How it was run: as §1

[35] = target: Fuc(a1-2)Gal(b1-4)GlcNAc(b1-3)[Fuc(a1-2)Gal(b1-4)GlcNAc(b1-6)]GalNAc
How it was run: as §1

[36] = target: Fuc(a1-2)Gal(b1-4)GlcNAc(b1-3)[Fuc(a1-3)[Gal(b1-4)]GlcNAc(b1-6)]Gal(b1-4)Glc
How it was run: as §1

[37] = target: Fuc(a1-2)Gal6S(b1-3)GlcNAc6S
How it was run: as §1

[38] = target: Fuc(a1-2)Gal6S(b1-4)Glc
How it was run: as §1

[39] = target: Fuc(a1-2)[GalNAc(a1-3)]Gal
How it was run: as §1

[40] = target: Fuc(a1-2)[GalNAc(a1-3)]Gal(b1-3)GalNAc(a1-3)[Fuc(a1-2)]Gal(b1-4)GlcNAc
How it was run: as §1

[41] = target: Fuc(a1-3)[Gal(b1-4)]GlcNAc(b1-3)Gal(b1-3)[Fuc(a1-4)]GlcNAc
How it was run: as §1

[42] = target: Fuc(a1-3)[Gal(b1-4)]GlcNAc(b1-3)Gal(b1-4)[Fuc(a1-3)]GlcNAc
How it was run: as §1

[43] = target: Fuc(a1-3)[Gal(b1-4)]GlcNAc(b1-6)GalNAc
How it was run: as §1

[44] = target: Gal(a1-3)Gal(b1-3)GlcNAc
How it was run: as §1

[45] = target: Gal(b1-3)Gal(b1-4)GlcNAc
How it was run: as §1

[46] = target: Gal(b1-3)GlcNAc(b1-3)Gal(b1-3)GlcNAc
How it was run: as §1

[47] = target: Gal(b1-3)GlcNAc(b1-3)Gal(b1-4)GlcNAc(b1-3)Gal(b1-4)GlcNAc(b1-2)[Gal(b1-3)GlcNAc(b1-3)Gal(b1-4)GlcNAc(b1-3)Gal(b1-4)GlcNAc(b1-6)]Man(a1-6)[Gal(b1-3)GlcNAc(b1-3)Gal(b1-4)GlcNAc(b1-3)Gal(b1-4)GlcNAc(b1-2)Man(a1-3)]Man(b1-4)GlcNAc(b1-4)[Fuc(a1-6)]GlcNAc
How it was run: as §1

[48] = target: Gal(b1-3)[Fuc(a1-4)]GlcNAc(b1-2)Man
How it was run: as §1

[49] = target: Gal(b1-3)[Fuc(a1-4)]GlcNAc(b1-6)GalNAc
How it was run: as §1

[50] = target: Gal(b1-3)[Neu5Ac(a2-6)]GlcNAc(b1-4)Gal(b1-4)Glc
How it was run: as §1

[51] = target: Gal(b1-3)[Neu5Ac(b2-6)]GalNAc
How it was run: as §1

[52] = target: Gal(b1-4)GlcNAc(b1-3)Gal(b1-4)Glc
How it was run: as §1

[53] = target: Gal(b1-4)GlcNAc(b1-3)Gal(b1-4)GlcNAc(b1-3)Gal(b1-4)GlcNAc(b1-3)Gal(b1-4)GlcNAc(b1-3)Gal(b1-4)GlcNAc(b1-2)Man(a1-3)[Gal(b1-4)GlcNAc(b1-3)Gal(b1-4)GlcNAc(b1-3)Gal(b1-4)GlcNAc(b1-3)Gal(b1-4)GlcNAc(b1-3)Gal(b1-4)GlcNAc(b1-2)Man(a1-6)]Man(b1-4)GlcNAc(b1-4)GlcNAc
How it was run: as §1

[54] = target: Gal3S(b1-4)[Fuc(a1-3)]Glc6S
How it was run: as §1

[55] = target: Gal6S(b1-4)GlcNAc6S
How it was run: as §1

[56] = target: GalNAc3S(b1-4)GlcNAc
How it was run: as §1

B1: DC-ASPGR (Homo sapiens), CLC10_HUMAN (protein)
chain: LDQNSKFQRDLVTLRTDFSNFTSNTVAEIQALTSQGSSLEETIASLKAEVEGFKQERQAVHSEMLLRVQQLVQDLKKLTCQVATLNNNASTEGTCCPVNWVEHQDSCYWFSHSGMSWAEAEKYCQLKNAHLVVINSREEQNFVQKYLGSAYTWMGLSDPEGAWKWVDGTDYATGFQNWKPGQPDDWQGHGLGGGEDCAHFHPDGRWNDDVCQRPYHWVCEAGLGQTSQESHVEPKSCDKTHTCPPCPAPELLGGPSVFLFPPKPKDTLMISRTPEVTCVVVDVSHEDPEVKFNWYVDGVEVHNAKTKPREEQFNSTYRVVSVLTVLHQDWLNGKEYKCKVSNKGLPSSIEKTISKAKGQPREPQVYTLPPSQEEMTKNQVSLTCLVKGFYPSDIAVEWESNGQPENNYKTTPPVLDSDGSFFLYSRLTVDKSRWQEGNVFSCSVMHEALHNHYTQK
[1]
  glycan array binding signal (z-score): -0.074
[2]
  glycan array binding signal (z-score): -0.082
[3]
  glycan array binding signal (z-score): -0.165
[4]
  glycan array binding signal (z-score): -0.177
[5]
  glycan array binding signal (z-score): -0.287
[6]
  glycan array binding signal (z-score): -0.303
[7]
  glycan array binding signal (z-score): -0.297
[8]
  glycan array binding signal (z-score): 3.91
[9]
  glycan array binding signal (z-score): -0.256
[10]
  glycan array binding signal (z-score): -0.246
[11]
  glycan array binding signal (z-score): 2.36
[12]
  glycan array binding signal (z-score): -0.235
[13]
  glycan array binding signal (z-score): -0.14
[14]
  glycan array binding signal (z-score): -0.15
[15]
  glycan array binding signal (z-score): -0.197
[16]
  glycan array binding signal (z-score): -0.298
[17]
  glycan array binding signal (z-score): 3.86
[18]
  glycan array binding signal (z-score): -0.173
[19]
  glycan array binding signal (z-score): -0.146
[20]
  glycan array binding signal (z-score): -0.248
[21]
  glycan array binding signal (z-score): 2.66
[22]
  glycan array binding signal (z-score): 5.49
[23]
  glycan array binding signal (z-score): -0.27
[24]
  glycan array binding signal (z-score): -0.276
[25]
  glycan array binding signal (z-score): -0.092
[26]
  glycan array binding signal (z-score): -0.27
[27]
  glycan array binding signal (z-score): 4.28
[28]
  glycan array binding signal (z-score): -0.179
[29]
  glycan array binding signal (z-score): -0.236
[30]
  glycan array binding signal (z-score): -0.244
[31]
  glycan array binding signal (z-score): -0.099

B2: Tamarinin (protein)
chain: CDDSARAGNIVVYWGQGGSDNSEGSLKEACKSGHYNMIVLQQLIVYDDGRDPDLNLGAHCSDCTKLEEQIKYCQNKDIKILLQIGQVVPTQEDVKDVTKNLSEYLLKNFFSGKSGPLGEVYLNGIDIASVPEGNNLKFDELVEALNDSSTERRIYLSASPLCVYPDYYLNKAIQTEKLDFLFVQFFYQNPCIYTEGNPENLFEAMKTWTKNVPESMIFMALPATPNLDGYIPPRVLNKEILPAVSEASNFAGVMIFDRYFDRFRKYSSKIK
[1]
  glycan array binding signal (z-score): 0.79
[32]
  glycan array binding signal (z-score): -0.241
[33]
  glycan array binding signal (z-score): -0.361
[34]
  glycan array binding signal (z-score): 0.146
[35]
  glycan array binding signal (z-score): 4.01
[36]
  glycan array binding signal (z-score): -0.458
[37]
  glycan array binding signal (z-score): 4.89
[38]
  glycan array binding signal (z-score): -0.164
[5]
  glycan array binding signal (z-score): -0.275
[39]
  glycan array binding signal (z-score): -0.388
[40]
  glycan array binding signal (z-score): -0.292
[41]
  glycan array binding signal (z-score): -0.377
[42]
  glycan array binding signal (z-score): 0.223
[43]
  glycan array binding signal (z-score): -0.129
[11]
  glycan array binding signal (z-score): -0.154
[13]
  glycan array binding signal (z-score): -0.001
[44]
  glycan array binding signal (z-score): -0.375
[45]
  glycan array binding signal (z-score): 11.2
[46]
  glycan array binding signal (z-score): -0.135
[47]
  glycan array binding signal (z-score): 4.61
[48]
  glycan array binding signal (z-score): 1.45
[14]
  glycan array binding signal (z-score): 3.52
[49]
  glycan array binding signal (z-score): -0.371
[50]
  glycan array binding signal (z-score): 2.92
[51]
  glycan array binding signal (z-score): -0.455
[52]
  glycan array binding signal (z-score): 0.79
[53]
  glycan array binding signal (z-score): -0.24
[54]
  glycan array binding signal (z-score): -0.238
[55]
  glycan array binding signal (z-score): -0.214
[56]
  glycan array binding signal (z-score): 2.59
